Hits are enriched below; roughly 13% of the tested compounds scored in any of these assays.
HCV inhibitor: qHTS Assay for Inhibitors of Hepatitis C Virus (HCV) | Huh7.5.1 HCVcc-Cre infection, luciferase reporter, 44 h | Potency, µM (titrated, usually from 41.8 µM), most hits filed as inhibitors | actives 3.4% (n = 340,000)
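Cells seeded at 1,000/well and cultured 4 h, then compounds added followed by HCVcc-Cre virus (~0.5 moi). After 44 h further culture, luciferase substrate was added, plates held 15 min at room temperature, and luminescence read for 15 sec.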
Pf growth 48h: Primary qHTS for delayed death inhibitors of the malarial parasite plastid, 48 hour incubation; P. falciparum luciferase growth in erythrocytes, 48 h; Potency, µM (highest dose often 28.7 µM), most hits filed as inhibitors; actives 5.9% (n = 310,000); AID 504832, 2011
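Read-out is firefly luciferase luminescence from an integrated reporter in P. falciparum, so falling signal marks reduced parasite growth. Infected erythrocytes were at 2% hematocrit and 0.1% parasitemia (final) in Albumax-supplemented RPMI 1640.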
Pf growth 96h: Primary qHTS for delayed death inhibitors of the malarial parasite plastid, 96 hour incubation; AID 504834, 2011; actives 6.9% (n = 320,000); Potency, µM (titrated, usually from 28.7 µM), usual class: inhibitors; P. falciparum luciferase reporter growth, 96 h
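Erythrocytes infected with luciferase-expressing P. falciparum were dispensed at 2% hematocrit and 0.05% parasitemia (final), then incubated with compounds 96 hours at 37 C in 5% CO2. Luminescence after detection reagent addition reported growth.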
HCMV inh: qHTS Assay for inhibitors of the human cytomegalovirus (HCMV). HFF cells, HCMV-luciferase reporter, 72 h; active compounds read low. actives 4.5% (n = 410,000). activity change, negative = inhibition, % at 57.5 µM. AID 1259415, 2018; in the data active = activity change below about -60%; inconclusive = no clear call, values can overlap the other calls; inactive = above about -39%
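Two compound doses tested in HFFs infected with HCMV-luciferase, MOI 1 PFU/cell, 72 h at 37C. Lysate luminescence read with OneGlo; data normalized against buffer-only and 10uM Salinomycin inhibitor controls.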
Each line names hits and unclear results; the compound was inactive in the other large screens. Unless noted, calls come from the whole dose curve; as a rule, active = well fitted inhibition curve with a large enough effect; inconclusive = small, poorly fitted or top-dose-only effect, or another doubt; inactive = no such curve, though single readings can be large or run the other way.

Cc1nnsc1S(=O)c1ccc(F)cc1 (centres undefined)	Pf growth 96h inconclusive, HCMV inh -69
CCc1cccc(C)c1NC(=O)CN1C(=O)C2(SCC(=O)N2c2cc(C)cc(C)c2)c2ccccc21 (centres undefined)	none (no result: HCV inhibitor, Pf growth 48h, Pf growth 96h)
C1=NCCc2c1[nH]c1ccccc21	HCMV inh -95 (no result: Pf growth 48h, Pf growth 96h)
COc1ccc(S(=O)(=O)N(CC(=O)NC2CCCCC2)c2ccc(F)cc2)cc1	Pf growth 96h 7.38µM
CCOC(=O)Oc1ccc2oc(C)c(C(=O)OCCOC)c2c1	none
CC(C)c1ccc2oc(-c3cccc(NC(=O)c4ccc5c(c4)OCCO5)c3)nc2c1	none (no result: HCV inhibitor, Pf growth 48h, Pf growth 96h)
CN(C)c1cc[n+](Cc2c(Cl)cccc2Cl)cc1	HCV inhibitor inconclusive, Pf growth 48h 4.7µM, Pf growth 96h 0.37µM, HCMV inh -87
O=C(CN1CCc2ccccc2C1)Nc1ccccc1N1CCCCCC1	HCV inhibitor inconclusive, Pf growth 48h 13.1µM (no result: Pf growth 96h, HCMV inh)
c1ccc(-c2ccc(CN3C[C@@H]4C(c5ccccc5)C5(c6ccccc6)CC4(C5)[C@H]3c3ccccc3)cc2)cc1 (some centres undefined)	Pf growth 96h inconclusive
COc1ccc(N(CC(=O)NC2CC3CCC2C3)S(=O)(=O)c2ccc(C)cc2)cc1 (centres undefined)	Pf growth 96h 13.1µM
CCOc1ccccc1C(=O)Nc1ccccc1C(N)=O	none (no result: Pf growth 96h)
CCC(C(=O)NCCc1ccco1)n1nc(C)c2c(C)n(-c3ccccc3)nc2c1=O (centres undefined)	HCMV inh inconclusive
O=C(N/N=C/c1c(O)ccc2ccccc12)c1ccc(Br)o1	HCV inhibitor 3.55µM, Pf growth 48h inconclusive, HCMV inh -98.7
Cc1c(-c2ccncc2)oc2ccc(Br)cc2c1=O	Pf growth 48h 9.3µM, Pf growth 96h inconclusive (no result: HCV inhibitor, HCMV inh)
COc1ccc(NC(=O)COc2cc(O)c3c(c2)OC(C)(C)CC3=O)cc1	HCV inhibitor 2.8µM
COc1cc2c(cc1OC)-c1cc(Nc3ccc(F)cc3)nc(=O)n1CC2	Pf growth 48h 2.08µM, Pf growth 96h 1.17µM
COc1cccc2c1cc1c(=O)n(CC(=O)NCc3ccc(N(C)C)cc3)nc(C)n12	none (no result: HCV inhibitor, Pf growth 48h, Pf growth 96h)
C=CCOC(=O)C(C#N)c1nc2ccccc2nc1N1CCC(C(=O)OCC)CC1 (centres undefined)	HCV inhibitor inconclusive, Pf growth 48h 1.17µM
COc1ccccc1CNC(=O)c1ccc2[nH]c(C)c(C)c2c1	none (no result: HCV inhibitor, Pf growth 48h, Pf growth 96h)
O=C1CC[C@@H](CN(Cc2ccccn2)Cc2nc(Cc3ccccc3)no2)N1	Pf growth 96h 17µM
CCOc1ccc(S(=O)(=O)N2CCOCC2)cc1NC(=O)CN1C(=O)NC2(CCCC2)C1=O	none
COc1cccc(Cn2ccn(-c3ccc(F)cc3)c(=O)c2=O)c1	none (no result: HCV inhibitor, Pf growth 48h, Pf growth 96h)
COc1ccc(CCNC(=O)c2ccc(Cn3c(=O)c4cccn4c4cccnc43)cc2)cc1OC	none (no result: HCV inhibitor, Pf growth 48h, Pf growth 96h)
CSc1nc(C)cc(OCCNS(=O)(=O)c2cc(C)ccc2C)n1	HCV inhibitor 22.4µM, Pf growth 96h inconclusive
COc1cccc(NC(=O)C2C3C=CC4(O3)C2C(=O)N(CCCN2CCCC(C)C2)C4C(=O)NC2CCCCC2C)c1 (centres undefined)	HCV inhibitor inconclusive, Pf growth 96h 10.4µM
CCCCNC(=O)C1CCC(Cn2c(=O)c3sccc3n(Cc3ccccc3)c2=O)CC1 (centres undefined)	none (no result: HCV inhibitor, Pf growth 48h, Pf growth 96h)
CCOc1cccc2sc(NC(=O)c3ccc(S(=O)(=O)N4CCCCC4)cc3)nc12	none (no result: HCV inhibitor, Pf growth 48h, Pf growth 96h)
Cc1ccc(CNC(=O)CCCn2c(=O)c3ccccc3n(Cc3ccccc3Cl)c2=O)cc1	none (no result: HCV inhibitor, Pf growth 48h, Pf growth 96h)
COc1ccc(NC(=O)c2cc(C)nc3ccccc23)cc1S(=O)(=O)Nc1ccccc1Cl	HCV inhibitor inconclusive, Pf growth 96h inconclusive
COc1ccc2[nH]c3c(c2c1)CCN1C(=O)C(CC(=O)NCCc2ccccn2)C[C@H](C(=O)N2CCCCC2)[C@@]31CCc1ccccc1 (some centres undefined)	HCV inhibitor 7.94µM (no result: Pf growth 48h, Pf growth 96h)
Cc1nc2nc(SCC(=O)NCCCN3CCCC(C)C3)nn2c(C)c1Cc1ccccc1Cl (centres undefined)	HCV inhibitor 11µM, Pf growth 48h 13µM

High-throughput results as filed in PubChem.
